Screening results deposited in PubChem BioAssay by National Center for Advancing Translational Sciences (NCATS).
KB-V1 MDR tox = kills drug-selected multidrug resistant KB-V1 cells | KB-V1 MDR cells viability, CellTiter-Glo, 72 h | Potency, µM (titrated, usually from 46.1 µM), actives largely listed as cytotoxic | 400,000 compounds, 3.4% hits; also: % is scaled to controls: 0 for no effect and ±100 for the full control effect; nearly all actives have a fitted effect of over 60% in size
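Compound-treated KB-V1 multidrug-resistant cells, 72 h, 37 degrees C; viability by CellTiter-Glo. Fitted qHTS curves give the values.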
S2 tox = viability counter-screen for ATXN expression inhibitors. Potency, µM (top dose mostly 56.7 µM), actives largely listed as cytotoxic. 400,000 compounds, 0.49% hits. S2 cells (HEK-293 line with an ATXN2-luciferase reporter) viability, CellTiter-Fluor protease fluorescence, 24 h. AID 651635; also: nearly all actives have a fitted effect of over 40% in size
KB-3-1 cytotox = KB-3-1 parental cell cytotoxicity. KB-3-1 viability, CellTiter-Glo ATP luminescence, 72 h. Potency, µM (highest dose often 46.1 µM), actives largely listed as cytotoxic. 400,000 compounds, 1.4% hits. AID 1347075; also: % is scaled to controls: 0 for no effect and ±100 for the full control effect; nearly all actives have a fitted effect of over 60% in size
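Here the drug-naive KB-3-1 line serves as comparator for MDR sub-line selectivity; cells received compound titrations, 72 h at 37 °C, then CellTiter-Glo readout.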
ATXN2 expr inh = reduces ATXN2 reporter expression in HEK-293 cells; HEK-293 ATXN2-luciferase reporter, luminescence, 24 h; AID 1745845; Potency, µM (highest dose often 57 µM), inactives show at the highest dose activity change, negative = inhibition, usual class: inhibitors; 360,000 compounds, 0.72% hits; also: % is scaled to controls: 0 for no effect and ±100 for the full control effect; nearly all actives have a fitted effect of over 55% in size
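qHTS (up to 57 uM final) was run with 24 h compound exposure of reporter cells at 37 °C. Each well was multiplexed: SteadyGlo luminescence measured ATXN2-luciferase expression after a fluorogenic Gly-Phe-AFC viability readout (25 uM final).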
HT1080-NT tox = kills 2HG-producing HT-1080-NT fibrosarcoma cells; HT-1080-NT fibrosarcoma viability, CellTiter-Glo ATP luminescence, 48 h; Potency, µM (doses to about 46.1 µM), for the others: top-dose activity, negative = less viability, actives largely listed as cytotoxic; 360,000 compounds, 1.6% hits; AID 686970;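 also: NT is the 2HG producing partner of a matched IDH1 knockdown line; 0% = DMSO-treated cells and -100% = media-only wells without cells; nearly all actives have a fitted effect of over 55% in size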
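Viability by CellTiter-Glo luminescence after 48 h compound exposure at 37C of HT-1080-NT cells (750/well, RPMI, 5% FBS). % activity scaled between DMSO wells and medium-only wells, then curve-fitted and categorized by curve class.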
HT1080 IDH1KD tx = kills HT-1080 cells with IDH1 knockdown. HT-1080 IDH1 knockdown viability, ATP luminescence, 48 h. Potency, µM (series often up to 46.1 µM), for the others: top-dose activity, negative = toxicity, actives largely listed as cytotoxic. 360,000 compounds, 2% hits;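 also: 0% = DMSO wells and -100% = cell-free medium wells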
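Cytotoxicity counter-line: IDH1KD HT-1080, 48 h, CellTiter-Glo. Curves classed by r2, magnitude and activity.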
Starred values were filed as active, the others as inactive; [ ] = another dose, or the depositor's remark. In the library only some 6.2% were active in any assay of this set; here they are far more common. Calls follow the shape of the dose curve; as a rule, active = well fitted curve in the direction sought with a large enough effect; inconclusive = small, poorly fitted or top-dose-only effect, or another doubt; inactive = no such curve, though single readings can be large; an effect the other way counts as inactive or inconclusive. Potency is read from the fitted curve at half-maximal effect.

`COC(=O)c1ccccc1-c1cc(C)cc2c1OC(CNC(=O)c1cnc(C)cn1)C2` (centres undefined) gave S2 tox inactive.
CCN(CC)CCNC(=O)C(=O)NCC(c1cccnc1)N1CCN(c2ccccc2)CC1 (centres undefined) was read as KB-V1 MDR tox inactive, S2 tox inactive, KB-3-1 cytotox inactive and ATXN2 expr inh 9%.
`CCOc1ccc(Nc2oc(-c3ccc(COc4ccc(C)cc4)o3)nc2C#N)cc1` gave KB-V1 MDR tox inactive, S2 tox inconclusive, KB-3-1 cytotox inactive and ATXN2 expr inh -10%.
`CC(C)(C)n1nnnc1CN(Cc1ccc(F)cc1)Cc1ccco1` gave KB-V1 MDR tox 21µM*, S2 tox inactive, KB-3-1 cytotox inconclusive, ATXN2 expr inh -24%, HT1080-NT tox -3% and HT1080 IDH1KD tx -4%.
CCOC(=O)c1ccccc1NC(=O)Cn1c(=O)n(Cc2nc(C)no2)c(=O)c2ccccc21 was read as KB-V1 MDR tox inactive and KB-3-1 cytotox inactive.
Screening CSc1ccc(-c2nc(CSCC(=O)NCCCN3CCCC3=O)c(C)o2)cc1 returned KB-V1 MDR tox inactive, S2 tox inactive, KB-3-1 cytotox inactive, ATXN2 expr inh -18%, HT1080-NT tox -5% and HT1080 IDH1KD tx -6%.
COC(=O)Nc1ccc(S(=O)(=O)N2CCCc3cccc(O)c32)cc1 was read as KB-V1 MDR tox inconclusive, S2 tox inactive, KB-3-1 cytotox inconclusive, HT1080-NT tox inconclusive and HT1080 IDH1KD tx inconclusive.
`CCc1cc2c(=O)c(-c3cnn(-c4ccccc4)c3)c(C)oc2cc1OCC(=O)Nc1cccc(C)c1` gave KB-V1 MDR tox inconclusive, S2 tox 1.8µM*, KB-3-1 cytotox inconclusive, ATXN2 expr inh inconclusive, HT1080-NT tox 0% and HT1080 IDH1KD tx 18%.
Screening O=c1cc(CSc2nnc(-c3cccs3)n2Cc2ccccc2)nc2sc3ccccc3n12 returned KB-V1 MDR tox inconclusive, S2 tox inconclusive, KB-3-1 cytotox inactive, ATXN2 expr inh -18%, HT1080-NT tox -19% and HT1080 IDH1KD tx 26µM*.
Screening COc1ccc(OC)c(N(CC(=O)NCCSc2ccccc2)S(C)(=O)=O)c1 returned KB-V1 MDR tox 23µM*, S2 tox inactive, KB-3-1 cytotox inactive, ATXN2 expr inh 2%, HT1080-NT tox 1% and HT1080 IDH1KD tx -2%.
O=C(Nc1nnc(-c2ccncc2)o1)c1ccc(Br)s1 was read as KB-V1 MDR tox inconclusive, S2 tox inactive, KB-3-1 cytotox 21µM*, ATXN2 expr inh -34%, HT1080-NT tox -18% and HT1080 IDH1KD tx inconclusive.
For CS(=O)c1ccccc1-c1nc(-c2cc(C(F)(F)F)cc(C(F)(F)F)c2)no1 (centres undefined) the results were KB-V1 MDR tox inconclusive, S2 tox inactive, KB-3-1 cytotox inconclusive, ATXN2 expr inh -25%, HT1080-NT tox 0% and HT1080 IDH1KD tx -2%.
Screening CCOC(=O)Cn1c(S(=O)(=O)Cc2ccc(Cl)cc2)nc(-c2ccccc2)c1-c1ccccc1 returned KB-V1 MDR tox 7.3µM*, S2 tox inactive, KB-3-1 cytotox inconclusive, ATXN2 expr inh -3%, HT1080-NT tox inconclusive and HT1080 IDH1KD tx inconclusive.
O=S(=O)(c1ccc(-c2csc(Nc3ccc(F)cc3)n2)cc1)N1CCCC1 was read as KB-V1 MDR tox inactive, S2 tox inactive, KB-3-1 cytotox inactive, ATXN2 expr inh -22%, HT1080-NT tox inconclusive and HT1080 IDH1KD tx inconclusive.
CC1(C(=O)Nc2cccc(OC(F)(F)F)c2)Cc2c(-c3ccc4c(c3)OCO4)ccnc2O1 (centres undefined) was read as KB-V1 MDR tox inactive, S2 tox inactive, KB-3-1 cytotox inconclusive, ATXN2 expr inh 0%, HT1080-NT tox inconclusive and HT1080 IDH1KD tx 16µM*.
Screening CCc1c(-c2ccccc2OC)ncn1Cc1cccc(-c2ccccc2)c1 returned KB-V1 MDR tox inconclusive, KB-3-1 cytotox 13µM*, HT1080-NT tox 15µM* and HT1080 IDH1KD tx 8.2µM*.
